Compounds with a hit are over-represented: about 12% of the library has one in this group of screens.
HP1b binding inh = inhibitors of HP1-beta chromodomain binding to methylated histone tails. AlphaScreen HP1-beta / biotin-H3K9me3 peptide binding. Potency, µM (doses to about 114 µM), without a hit: at the highest dose activity change, negative = inhibition, hits mostly inhibitors. P83916. hit rate 0.56% among 390,000; further: potency means the concentration at half of the fitted maximal effect; nearly all actives have a fitted effect of over 70% in size
Target sequence (P83916 whole entry, looked up): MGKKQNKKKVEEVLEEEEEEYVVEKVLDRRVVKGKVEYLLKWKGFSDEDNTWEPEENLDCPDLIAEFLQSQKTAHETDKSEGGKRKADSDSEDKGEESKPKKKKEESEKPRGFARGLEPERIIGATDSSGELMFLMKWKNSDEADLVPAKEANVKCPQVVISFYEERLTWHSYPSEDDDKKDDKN
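AlphaScreen: HP1-beta (50 nM) preformed 30 min with biotin-H3(1-18)K9me3 peptide (50 nM) in PBS pH 7.4, 0.01% Tween-20. Compound added for 30 min at RT, then streptavidin donor/nickel chelate acceptor beads (10 ug/mL) for 30 min.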
PI5P4Ka inh = PI5P4K alpha (human) kinase inhibition. P48426. PI5P4Kalpha enzyme, ADP-Glo luminescence, 60 min; active compounds read low. max response, %. hit rate 1.2% among 330,000. AID 652105; active means max response of -50% or lower; inconclusive means between -30% and -50%; inactive means -30% or higher; further: value at the top dose of about 77 µM; on the % scale 0 is the no-effect control and ±100 the full control effect
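Human PI5P4Kalpha with substrate in 0.038 M HEPES pH 7.4, 0.28 mM EGTA, 0.1% CHAPS, 5% DMSO; reaction started with 5 microM ATP (final), 60 min at room temperature. ADP formed read by ADP-Glo luminescence.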
PLK1 PBD block = inhibitors of human PLK1 polo-box domain binding | P53350 | Plk1 PBD binding of FITC phosphopeptide, fluorescence polarization | Potency, µM, for the others: max response, negative = inhibition, actives largely listed as inhibitors | hit rate 2.8% among 360,000 | AID 720504; further: potency means the concentration at half of the fitted maximal effect; series mostly up to about 57 µM; on the % scale 0 is the no-effect control and ±100 the full control effect; nearly all actives have a fitted effect of over 65% in size
JMJD2A Tudor = JMJD2A Tudor domain (human) inhibition. AlphaScreen JMJD2A-Tudor / H3K4me3 peptide binding. hit rate 4.4% among 390,000. Potency, µM (titrated, usually from 114 µM), without a hit: at the highest dose activity change, negative = inhibition, most hits filed as inhibitors; further: potency means the concentration at half of the fitted maximal effect; on the % scale 0 is the no-effect control and ±100 the full control effect; nearly all actives have a fitted effect of over 50% in size
BAZ2B block = inhibitors of human BAZ2B bromodomain; Q9UIF8; AlphaScreen BAZ2B-H3K14Ac peptide displacement; Potency, µM (series often up to 114 µM), without a hit: top-dose activity change, negative = inhibition, hits mostly inhibitors; hit rate 4.4% among 360,000; further: potency means the concentration at half of the fitted maximal effect; on the % scale 0 is the no-effect control and ±100 the full control effect; nearly all actives have a fitted effect of over 60% in size
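BAZ2B (50 nM) with biotin-H3(5-23)K14Ac peptide (50 nM) in PBS pH 7.4, 0.01% Tween-20, preformed 30 min, then compound 30 min at room temperature; top concentration 110uM. AlphaScreen streptavidin donor/nickel chelate acceptor beads (10 ug/mL final), 20 min dark, signal read.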
G9a inh = inhibitors of human histone lysine methyltransferase G9a; hit rate 8.8% among 350,000; G9a H3K9 monomethylation, AlphaScreen, 2 h; Q96KQ7; AID 504332; Potency, µM (titrated, usually from 102 µM), inactives show at the highest dose activity, negative = inhibition, hits mostly inhibitors; further: potency means the concentration at half of the fitted maximal effect; on the % scale 0 is the no-effect control and ±100 the full control effect; nearly all actives have a fitted effect of over 75% in size
Target sequence (Q96KQ7 913-1193 limits assumed): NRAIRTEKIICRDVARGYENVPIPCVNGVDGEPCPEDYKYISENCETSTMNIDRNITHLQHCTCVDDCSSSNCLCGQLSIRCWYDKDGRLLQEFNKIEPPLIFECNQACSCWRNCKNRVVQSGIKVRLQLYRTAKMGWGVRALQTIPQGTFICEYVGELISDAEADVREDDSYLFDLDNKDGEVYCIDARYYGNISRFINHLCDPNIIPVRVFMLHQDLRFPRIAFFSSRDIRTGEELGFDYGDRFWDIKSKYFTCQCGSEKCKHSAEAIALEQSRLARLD
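Step 1: enzyme (final 20 nM) with compound, 15 min RT. Step 2: substrate peptide 500 nM and SAM 20 uM, 2 h RT. Step 3: anti-H3K9me1 antibody and AlphaScreen beads, 10 min, then plate read.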
* marks the source's active call; other numbers are inactive results; ? = inconclusive; . = no result given; [ ] = another dose, or the depositor's remark. Unless noted, the call rests on the fitted dose curve; in most records, active means well fitted curve in the direction sought with a large enough effect; inconclusive means small, poorly fitted or top-dose-only effect, or another doubt; inactive means no such curve, though single readings can be large; an effect the other way counts as inactive or inconclusive.

SMILES | HP1b binding inh | PI5P4Ka inh | PLK1 PBD block | JMJD2A Tudor | BAZ2B block | G9a inh
CCCn1nnnc1NCc1ccc(N(CC)CC)cc1 | -0.1% | 4.8 | -9.2% | -25.9% | ? | 15.8µM*
CCC1(C)Cc2c(sc3nc(NN)n(C)c(=O)c23)CO1 (stereo not drawn) | 1.1% | -7.3 | 2.7% | -12.8% | 15.1% | 44.7µM*
CCC(=O)NC(=S)Nc1ccccc1C(=O)NC1CCCCC1 | 30.2% | -9.3 | 3.5% | -4.4% | -12.5% | -25.5%[59 µM]
O=[N+]([O-])c1ccc2c3n([n+]([O-])c2c1)CCN=C3c1ccc(Cl)cc1 | 1.0% | ? | -8.3% | ? | 50.1µM* | -43.5%[2.33 µM]
COc1cccc(NC(=O)C2CCOC2=O)c1 (stereo not drawn) | 46.0% | 3.0 | 1.1% | -3.0% | . | .
CC(=O)c1cccc(N=Nc2c(C)[nH]c3ccccc23)c1 | -30.9% | 4.7 | -3.6% | ? | 35.5µM* | 10µM*
COc1cc(/C=C2\C(=O)N(c3ccc(NC(C)=O)cc3)N=C2c2ccccc2)ccc1O | ? | -10.7 | 23.8µM* | 39.8µM* | 35.5µM* | 44.7µM*
COc1cc(/C=N/n2c(-c3cc(C)[nH]n3)n[nH]c2=S)cc(OC)c1O | ? | -7.9 | -8.1% | 3.55µM* | ? | 5.01µM*
COc1ccc(F)cc1-c1cc(C(=O)NCc2ccccc2)[nH]n1 | . | -2.0 | -0.9% | . | . | .
CCN1CCOC(=O)C1CC(=O)Nc1cc(C)ccc1OC (stereo not drawn) | 19.8% | . | . | -16.8% | -4.9% | 10µM*
CCOC(=O)N1CCC(NC(=O)CS(=O)(=O)Cc2nc(-c3ccc(OC)cc3)oc2C)CC1 | 10.7% | 0.1 | 21.2µM* | ? | -15.5% | 13.8%
COc1ccc(CC(=O)NC(c2ccccc2)c2ccc(C)cc2)c(OC)c1 (stereo not drawn) | 22.7% | 0.3 | 5.0% | -3.3% | -34.8% | -29.7%
N=C(N)SCc1ncccc1O | -1.8% | -0.2 | -25.6% | ? | ? | 17.8µM*
Cc1c(C)n(C)c2ccc(C(=O)NCc3cccs3)cc12 | -6.8% | -8.4 | -0.8% | ? | ? | 50.1µM*
COc1cc(CN2CCC(N3CCC(C(=O)N4CCCC4)CC3)CC2)cc2c1OCO2 | 31.5% | 1.3 | -19.2% | -13.8% | 1.5% | .
Cn1c2ccc(CC(=O)O)cc2c2cc(CC(=O)O)ccc21 | 27.1% | . | -11.4% | -12.5% | ? | 50.1µM*
CCCNC(=O)c1ccc2c(c1)S(=O)(=O)c1ccccc1C2=O | 13.4% | 4.0 | -15.0% | -13.6% | -11.1% | .
CCc1cc2cc(C)ccc2nc1SCC(=O)N1CC(=O)Nc2ccccc21 | 7.6% | -8.5 | 5.7% | -20.8% | -20.2% | -7.2%[59 µM]
CC(C)C(=O)NC(=S)Nc1ccccc1C(=O)NC1CCCCC1 | -2.4% | -2.4 | ? | -18.9% | -5.2% | 50.1µM*
CCN(CC)c1ccc(NC(=O)C2CCCC2)cc1 | -19.1% | -2.2 | -1.8% | ? | ? | 44.7µM*

Assay outcomes from PubChem.
